PubChem BioAssay (Tox21)
Records with an inconclusive call do not appear. Active and inactive are the calls of the source. Calls follow the shape of the dose curve; as a rule, active = well fitted curve in the direction sought with a large enough effect in the repeat runs; inconclusive = weak or mixed curves; inactive = no such curve, though single readings can be large; an effect the other way counts as inactive or inconclusive.

Legend:
[1] = qHTS RealTime-Glo MT Cell Viability Assay in HepG2 cells - 40 hour (AID 1224870); also: nearly all actives have a fitted effect of over 50% in size
In short: (§1)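 HepG2 cells (600/well) mixed with RealTime-Glo MT reagent, settled 5 h at 37 C/5% CO2 before compound addition. Nonlytic NanoLuc luminescence from viable-cell prosubstrate reduction read repeatedly during 40 h treatment at 37 C.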

[2] = A CellTox Green Cytotoxicity Assay to monitor cytotoxicity in HEK293 cells - 40 hour (AID 1224871); also: nearly all actives have a fitted effect of over 45% in size
In short: (§2)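 HEK293 cells premixed with CellTox Green dye were seeded at 600 cells/well and left 5 h at 37 C/5% CO2 before pin transfer of 23 nL compound in DMSO. Fluorescence from dye bound to dead-cell DNA was read during 40 h treatment.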

[3] = qHTS RealTime-Glo MT Cell Viability Assay in HEK293 cells - 16 hour (AID 1224872); also: top concentration of the series differs between compounds; nearly all actives have a fitted effect of over 50% in size
In short: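 Nonlytic real-time viability readout: viable cells convert prosubstrate to NanoLuc substrate, giving luminescence proportional to live cell number. HEK293, 600 cells/well, compound added after 5 h, continuous culture at 37 C.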

[4] = qHTS RealTime-Glo MT Cell Viability Assay in HepG2 cells - 8 hour (AID 1224873); also: nearly all actives have a fitted effect of over 55% in size
In short: as §1

[5] = qHTS RealTime-Glo MT Cell Viability Assay in HEK293 cells - 40 hour (AID 1224874); settings: RealTime-Glo luminescence; max response: hits give low values; also: nearly all actives have a fitted effect of over 50% in size
In short: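 HEK293 cells mixed with RealTime-Glo reagents (NanoLuc plus cell-permeant prosubstrate) at 600 cells/well, preincubated 5 h at 37 C/5% CO2, then given 23 nL compound in DMSO. Nonlytic luminescence from viable cells was read at 0, 8, 16, 24, 32 and 40 h.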

[6] = A CellTox Green Cytotoxicity Assay to monitor cytotoxicity in HEK293 cells - 24 hour (AID 1224875); also: series mostly up to about 77 µM; nearly all actives have a fitted effect of over 45% in size
In short: as §2

[7] = A CellTox Green Cytotoxicity Assay to monitor cytotoxicity in HepG2 cells - 16 hour (AID 1224876); also: nearly all actives have a fitted effect of over 45% in size
In short: (§3)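 HepG2 cells were seeded together with the CellTox Green dye at 600 cells/well, left 5 h at 37 C/5% CO2, then given compounds in DMSO. Fluorescence from dye bound to dead-cell DNA was read repeatedly over 40 h of treatment at 37 C.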

[8] = qHTS RealTime-Glo MT Cell Viability Assay in HepG2 cells - 32 hour (AID 1224877); also: nearly all actives have a fitted effect of over 55% in size
In short: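 Luminescence read-out: viable HepG2 cells reduce a prosubstrate to a NanoLuc substrate, giving a signal proportional to live cell number. Reads taken at 0, 8, 16, 24, 32 and 40 h of compound exposure at 37 C.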

[9] = A CellTox Green Cytotoxicity Assay to monitor cytotoxicity in HepG2 cells - 24 hour (AID 1224878); also: nearly all actives have a fitted effect of over 45% in size
In short: as §3

[10] = A CellTox Green Cytotoxicity Assay to monitor cytotoxicity in HepG2 cells - 40 hour (AID 1224879); also: nearly all actives have a fitted effect of over 40% in size
In short: as §3
% is scaled to controls: 0 for no effect and ±100 for the full control effect.

O=[N+]([O-])c1nccn1CO[C@@H](CO)[C@H](O)CO
inactive: Potency [1] | Potency [2] | Potency [3] | outcome [4] | max response [5] -3.33% | Potency [6] | Potency [7] | Potency [8] | Potency [9] | Potency [10]

CC(C)NC[C@@H](O)COc1cccc2ccccc12
inactive: Potency [1] | Potency [2] | Potency [3] | outcome [4] | max response [5] -27.3% | Potency [6] | Potency [7] | Potency [8] | Potency [9]

CC1CN(c2ccccc2)NC1=O (centres undefined)
inactive: Potency [1] | Potency [2] | Potency [3] | outcome [4] | max response [5] -13.5% | Potency [6] | Potency [7] | Potency [8] | Potency [9]

NC(=O)NS(=O)(=O)c1ccc(Cl)cc1
inactive: Potency [1] | Potency [2] | Potency [3] | outcome [4] | max response [5] 0.44% | Potency [6] | Potency [7] | Potency [8] | Potency [9]

CCOc1ccc2nc(N)sc2c1
inactive: Potency [1] | Potency [2] | Potency [3] | outcome [4] | max response [5] -4.71% | Potency [6] | Potency [7] | Potency [8] | Potency [9] | Potency [10]

Nc1cccc(S(=O)(=O)O)c1
inactive: Potency [1] | Potency [2] | Potency [3] | outcome [4] | max response [5] 3% | Potency [6] | Potency [7] | Potency [8] | Potency [9]

CC(C)OC(C)C
inactive: Potency [1] | Potency [2] | Potency [3] | outcome [4] | max response [5] 20.1% | Potency [6] | Potency [7] | Potency [8] | Potency [9]

O=c1[nH]cnc2c1ncn2[C@@H]1O[C@H](CO)[C@@H](O)[C@H]1O
inactive: Potency [1] | Potency [2] | Potency [3] | outcome [4] | max response [5] 1.22% | Potency [6] | Potency [7] | Potency [8] | Potency [9]

CCN(CC)C(=O)N(CC)CC
inactive: Potency [1] | Potency [2] | Potency [3] | outcome [4] | max response [5] 4.58% | Potency [6] | Potency [7] | Potency [8] | Potency [9]

CC(C)C1=CC2=CC[C@@H]3[C@](C)(CCC[C@@]3(C)C(=O)O)[C@H]2CC1
inactive: Potency [1] | Potency [2] | Potency [3] | outcome [4] | max response [5] 3.7% | Potency [6] | Potency [7] | Potency [8] | Potency [9]

Nc1ccc2ccccc2c1S(=O)(=O)O
inactive: Potency [1] | Potency [2] | Potency [3] | outcome [4] | max response [5] -4.03% | Potency [6] | Potency [7] | Potency [8] | Potency [9]

CCc1nnc(NS(=O)(=O)c2ccc(N)cc2)s1
inactive: Potency [1] | Potency [2] | Potency [3] | outcome [4] | max response [5] 6.63% | Potency [6] | Potency [7] | Potency [8] | Potency [9]

CC1=C(O)C(=O)OC1C (centres undefined)
inactive: Potency [1] | Potency [2] | Potency [3] | outcome [4] | max response [5] 1.31% | Potency [6] | Potency [7] | Potency [8] | Potency [9]

CCCCNCCCC
inactive: Potency [1] | Potency [2] | Potency [3] | outcome [4] | max response [5] 1.62% | Potency [6] | Potency [7] | Potency [8] | Potency [9] | Potency [10]

CC(=O)N(CC(O)CN(C(C)=O)c1c(I)c(C(=O)NCC(O)CO)c(I)c(C(=O)NCC(O)CO)c1I)c1c(I)c(C(=O)NCC(O)CO)c(I)c(C(=O)NCC(O)CO)c1I (centres undefined)
inactive: Potency [1] | Potency [2] | Potency [3] | outcome [4] | max response [5] 0.602% | Potency [6] | Potency [7] | Potency [8] | Potency [9] | Potency [10]

CN1CCN(N)CC1
inactive: Potency [1] | Potency [2] | Potency [3] | outcome [4] | max response [5] 5.85% | Potency [6] | Potency [7] | Potency [8] | Potency [9] | Potency [10]

CC1(C)S[C@@H]2[C@H](NC(=O)C(C(=O)O)c3ccccc3)C(=O)N2[C@H]1C(=O)O (some centres undefined)
inactive: Potency [1] | Potency [2] | Potency [3] | outcome [4] | max response [5] -0.907% | Potency [6] | Potency [7] | Potency [8] | Potency [9] | Potency [10]

CC(=O)O[C@H]1CC[C@@]2(C)C(=CC[C@@H]3[C@@H]2CC[C@]2(C)C(C(C)=O)=CC[C@@H]32)C1
inactive: Potency [1] | Potency [2] | Potency [3] | outcome [4] | max response [5] -20.5% | Potency [6] | Potency [7] | Potency [8] | Potency [9] | Potency [10]

Cc1c(N)cccc1N
inactive: Potency [1] | Potency [2] | Potency [3] | outcome [4] | max response [5] 12.2% | Potency [6] | Potency [7] | Potency [8] | Potency [9] | Potency [10]

CCOC(=O)[C@H](CCc1ccccc1)N[C@@H](C)C(=O)N1Cc2cc(OC)c(OC)cc2C[C@H]1C(=O)O
inactive: Potency [1] | Potency [2] | Potency [3] | outcome [4] | max response [5] 3.96% | Potency [6] | Potency [7] | Potency [8] | Potency [9] | Potency [10]

CCCCCCCCCC#N
inactive: Potency [1] | Potency [2] | Potency [3] | outcome [4] | max response [5] 0.388% | Potency [6] | Potency [7] | Potency [8] | Potency [9] | Potency [10]

Cc1c(C(=O)NCCO)[n+](=O)c2ccccc2n1[O-]
inactive: Potency [1] | Potency [2] | Potency [3] | outcome [4] | max response [5] 0.805% | Potency [6] | Potency [7] | Potency [8] | Potency [9] | Potency [10]

FC(F)(F)c1ccccc1
inactive: Potency [1] | Potency [2] | Potency [3] | outcome [4] | max response [5] 11.8% | Potency [6] | Potency [7] | Potency [8] | Potency [9] | Potency [10]
